Test results reported in the supplement of paper PMC10681739.

Target: RUNX1 (UniProt Q01196)
Assay: RUNX1 binding intensity (PBM fluorescence) in presence of ETS1, normalised to RUNX1-only experiment (arbitrary fluorescence units); higher = stronger binding
Conditions: RUNX1 concentration 2 nM; ETS1 concentration 25 nM
Description: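 Cooperative gcPBM on 36-bp genomic probes with neighbouring ETS1 and RUNX1 sites. Recombinant human RUNX1 (2 nM) was incubated alone or with ETS1 (25 nM) and detected with anti-RUNX1 antibody plus Alexa488 secondary. Values are medians over 4 replicate spots; the RUNX1+ETS1 data were normalised to the RUNX1-only data. The probes sit in constant array flanks that are not printed.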
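Further: Full-length recombinant human ETS1 or RUNX1 bound to double-stranded 36-bp genomic probes on microarrays, detected by protein-specific primary antibody and Alexa488 secondary, spot fluorescence as median of four replicate spots.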

Chain of RUNX1 (Q01196 whole entry): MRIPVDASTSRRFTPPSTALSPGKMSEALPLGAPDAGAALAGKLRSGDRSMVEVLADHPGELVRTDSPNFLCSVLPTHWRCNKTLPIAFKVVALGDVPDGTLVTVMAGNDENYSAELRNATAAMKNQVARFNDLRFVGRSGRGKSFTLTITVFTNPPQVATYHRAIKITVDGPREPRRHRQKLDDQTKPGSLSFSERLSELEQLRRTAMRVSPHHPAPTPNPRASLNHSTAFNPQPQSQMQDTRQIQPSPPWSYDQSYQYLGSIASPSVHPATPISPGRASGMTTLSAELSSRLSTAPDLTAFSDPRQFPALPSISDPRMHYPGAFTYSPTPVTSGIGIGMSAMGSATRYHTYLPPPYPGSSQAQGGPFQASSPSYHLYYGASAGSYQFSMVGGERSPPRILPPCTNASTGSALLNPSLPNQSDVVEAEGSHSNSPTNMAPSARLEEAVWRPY

Sequence	RUNX1 binding intensity
GCCCAGGCAGGAAGCCAGGCGCCCACAGGTTGGCAG	923
GCAGCATTTCCTGACTTCTTCGCCCCTGTGGTTGCA	1690
CAGAAACATCCCTCCTGCCGCCGCTTTGTGGTACCA	925
GTTATTCTCCCCTTCCTGTGGTGTGTTTTGATGGTA	1590
ACAGGAAATGTTAGAGGTTGAGTTAGCGGTTATGAG	914
TGCCGGGCCCCGGATGTCACCGCAGCCGCCATCTTA	1990
CGAAACGCGTTCCCCGGAAACCGCGCCCGGCTCCGA	1090
CACCTAAAGCCATTGGGATGTGGTTTCTCTTTTTCA	1010
CTCGCCCCATTTCCCGTAAATATCAGCCACAGACCA	1900
GGATGAACAGGAAGCTAAAGTAAATACCACAGTGAC	1190
GCAACTGAACAGGAAACTAAAAAACCACAACACTTA	7890
AGCTGAGAGCCTGCCGGAAGCCACAGCTTCTTCTCG	1200
GATGCTTGTTCAGGATGCGGTTTCTTGCAGCAAGTT	5090
AACAACAGGATGCTCTCTAGTCTAACAGTGGTAACA	1020
AGAAGCTGCAGTCCCGGAAGCGGTTTTAGGGGGCCG	1310
CCCCGCGGAACTCTGGCACAGTCAGCTGACCGCAGA	1440
GTGGTCGGGAGGGGAAGTGAGGCGGTTACCTCGGCG	925
CCTGTCCGGAAGTCCTGAGAGGGAATCGCCCGCAAA	1690
CTGCTGACCAAAACAGGATGTGGTCTACACAAAGTG	3500
AGGGTTACAATTTCCGTAAACCACAGAAGCAGCAGA	2560
GCTGACCCGGAAGCGCTCGTGACCACCATCTCCGAC	1370
